This is an account of results in ChEMBL document CHEMBL4296182, “CO-ADD screening of NIH NCI Diversity Set V”.

Molecules are shown by their SMILES. For part of these data: Entries with a potency or affinity are not part of this list.

Test [1] relates to Staphylococcus aureus. Nature of the test: Antibacterial activity against Staphylococcus aureus MRSA ATCC 43300 (CO-ADD:GP_020); MIC in CAMBH media using NBS plates, by Resazurin F(560/590). It is filed as functional. As to conditions: Concentration 20 uM, ASSAY_TEST Inhibition of Bacterial Growth, detection method Resazurin, Fluorescence (ex560/em590), MEDIA CAMHB, plate type 384well, CORNING #3640, time 18 hr.

Test [2] has as its system Acinetobacter baumannii. As to the kind of experiment: Antibacterial activity against Acinetobacter baumannii ATCC 19606 (CO-ADD:GN_034); MIC in CAMBH media using NBS plates, by Resazurin F(560/590). It is filed as functional. The settings on record: Concentration 20 uM, ASSAY_TEST Inhibition of Bacterial Growth, detection method Resazurin, Fluorescence (ex560/em590), MEDIA CAMHB, plate type 384well, CORNING #3640, time 18 hr. On the technique in general: Alamar Blue is a resazurin reagent that responds to reducing activity.

Test [3] relates to Escherichia coli. As to the kind of experiment: Antibacterial activity against Escherichia coli ATCC 25922 (CO-ADD:GN_001); MIC in CAMBH media using NBS plates, by Resazurin F(560/590). It counts as functional. The settings on record: Concentration 20 uM, ASSAY_TEST Inhibition of Bacterial Growth, detection method Resazurin, Fluorescence (ex560/em590), MEDIA CAMHB, plate type 384well, CORNING #3640, time 18 hr.

The subject of test [4] is Klebsiella pneumoniae. The settings on record: Concentration 20 uM; ASSAY_TEST Inhibition of Bacterial Growth; detection method Absorption (OD600); MEDIA CAMHB; plate type 384well; NBS; CORNING #3640; time 18 hr.
For test [5], the system named is Candida albicans. As to conditions: 20 µM.
Test [6] has as its system Cryptococcus neoformans. The settings on record: Concentration 20 uM; ASSAY_TEST Inhibition of Fungal Growth; detection method Resazurin; Absorption (OD600-OD570); plate type 384well; NBS; CORNING #3640.

The Inhibition is the relative decrease from the control value, in per cent. Take `CNC(=O)Oc1ccc(N(C)C)cc1C(C)C`: the Inhibition was 11.71% in test [1]; -2.68% in test [2]; 9.69% in test [3]; 11.23% in test [4]; -1.51% in test [5]; -12.66% in test [6].
As for `OCC1CN1C1CCCCC1` (stereo not drawn), the Inhibition in test [1] is -3.39%; in test [2], -14.33%; in test [3], 0.67%; in test [4], 26.1%; in test [5], 2.25%; in test [6], -2.3%.
In the case of `CCC1CN1P1(=O)OCC(C)([N+](=O)[O-])CO1` (stereo not drawn), the Inhibition is -8.05% in test [1]; -16.64% in test [2]; 2.35% in test [3]; 8.08% in test [4]; 0.16% in test [5]; 0.43% in test [6].
Take `COc1ccc2c3c1O[C@H]1C[C@@H](O)C=C[C@@]31CCN(C)C2` [GALANTAMINE]: the Inhibition in test [1] was 2.8%; in test [2] it was 5.17%; in test [3], -15.55%; in test [4], 17.41%; in test [5] it was 7.99%; in test [6], 22.63%.
On to `COc1ccc2c(c1)NP(=S)(Oc1ccccc1)N2` (stereo not drawn), for which the Inhibition in test [1] is -0.02%; in test [2], 7.67%; in test [3], -4.02%; in test [4], 16.19%; in test [5], 18.7%; in test [6], 0.61%.
With `O=P(Oc1ccccc1)(Oc1ccccc1)c1ccccc1`, the Inhibition in test [1] is 1.14%; in test [2], -14.38%; in test [3] it was 1.1%; in test [4], 1.03%; in test [5], 4.45%; in test [6], -2.59%.
For the molecule `C[C@]12CC[C@@H]3c4ccc(OC(=O)N(CCCl)CCCl)cc4CC[C@H]3[C@@H]1CC[C@@H]2O` [ESTRAMUSTINE], the Inhibition in test [1] was 12.2%; in test [2], -4.55%; in test [3], -3.6%; in test [4], 12.05%; in test [5] it was 11%; in test [6], -2.85%.
Turning to `O=P(OC1=CCCCC1)(c1ccccc1)c1ccccc1`, the Inhibition in test [1] was 2.77%; in test [2] it was -7.09%; in test [3] it was 6.17%; in test [4] it was 9.43%; in test [5] it was 4.11%; in test [6] it was -2.72%.
For `O=C1NC(=O)C(=Cc2ccc3ccccc3c2)C(=O)N1`, the Inhibition in test [1] was 0.11%; in test [2] it was 10.33%; in test [3] it was -2.67%; in test [4] it was 19.68%; in test [5], 25.6%; in test [6] it was -7.82%.
Take `Cc1nc(C)c(C(=O)N/N=C/c2ccc(N(CCCl)CCCl)cc2)s1`: the Inhibition is 4.54% in test [1]; 12.95% in test [2]; 1.76% in test [3]; 6.18% in test [4]; -1.16% in test [5]; -8.81% in test [6].
With `C[C@H]1[C@H](C)N1CC(O)Cn1ccnc1[N+](=O)[O-]` (stereo partly drawn), the Inhibition in test [1] is 3.93%; in test [2], 7.84%; in test [3] it was -2.75%; in test [4], 19.25%; in test [5], 3.06%; in test [6], -3.91%.
In the case of `[Cl-].c1ccc(-c2nn(-c3ccccc3)[n+](-c3ccccc3)n2)cc1` [TETRAZOLIUM RED], the Inhibition was -10.8% in test [1]; -19.48% in test [2]; 7.25% in test [3]; 5.91% in test [4]; 0.89% in test [5]; -6.85% in test [6].
Turning to `CCN1CCc2ccccc2C1`, the Inhibition in test [1] was 13.64%; in test [2], -13.05%; in test [3], 15.08%; in test [4], 8.74%; in test [5] it was 0.25%; in test [6], -10.24%.
In the case of `C/C=C/CC1(CC)C(=O)NC(=S)NC1=O`, the Inhibition in test [1] is -2.18%; in test [2], -12.12%; in test [3] it was -2.34%; in test [4], 1.47%; in test [5], 1.14%; in test [6], 0.11%.
In the case of `c1cnc2c(c1)ccc1ncccc12`, the Inhibition was 9.5% in test [1]; -5.64% in test [2]; 9.97% in test [3]; 12.45% in test [4]; 0.86% in test [5]; -4.19% in test [6].
On to `CSc1nc(=O)c(/N=N/c2ccc([As](=O)(O)O)cc2)c(N)[nH]1`, for which the Inhibition in test [1] is -2.85%; in test [2] it was 10.89%; in test [3], 7.88%; in test [4] it was 8.89%; in test [5], -0.24%; in test [6], -16.43%.
Turning to `O=C1N[C@H]2[C@H](O)[C@H](O)[C@@H](O)[C@H](O)[C@@H]2c2cc3c(c(O)c21)OCO3` [PANCRATISTATIN], the Inhibition in test [1] was 12.72%; in test [2], 6.17%; in test [3] it was 0.6%; in test [4] it was 1.56%; in test [5] it was 0.06%; in test [6] it was -14.69%.
For the molecule `CS(=O)(=O)O.O=C1CCC2(O)[C@@H]3Cc4ccc(O)c5c4[C@]2(CCN3Cc2ccoc2)C1O5` (stereo partly drawn), the Inhibition in test [1] was 1.32%; in test [2], -2.4%; in test [3] it was -2.68%; in test [4], 10.23%; in test [5], 1.48%; in test [6] it was -6.77%.
In the case of `Cc1ccccc1-n1c(/C=C\c2ccccn2)nc2ccccc2c1=O`, the Inhibition was -4.95% in test [1]; -2.79% in test [2]; 7.76% in test [3]; 14.95% in test [4]; 5.08% in test [5]; -6.01% in test [6].
Take `CC[C@@]1(O)C(=O)OCc2c1cc1n(c2=O)Cc2cc3c(N)cccc3nc2-1` [9-AMINOCAMPTOTHECIN]: the Inhibition in test [1] is 34.7%; in test [2] it was -5.64%; in test [3] it was 12.69%; in test [4], 8.25%; in test [5], 4.9%; in test [6] it was -6.8%.
Regarding `CCOP(=O)(OCC)/C(C#N)=C/c1ccc(Br)cc1`, the Inhibition in test [1] was 9.27%; in test [2] it was 13.14%; in test [3] it was 8.82%; in test [4], 9.61%; in test [5] it was 2.02%; in test [6], -11.15%.
`COc1c(OP2(=S)OCC(C)(C)CO2)cnn(C2CCCCC2)c1=O`: the Inhibition in test [1] is 22.66%; in test [2] it was -7.99%; in test [3], 17.33%; in test [4] it was 10.42%; in test [5], -1.61%; in test [6], -6%.
With `CC(=O)Nc1cccc([As](=O)(c2cccc(NC(C)=O)c2)c2cccc(NC(C)=O)c2)c1`, the Inhibition in test [1] is 0.93%; in test [2], 1.38%; in test [3] it was -5.49%; in test [4], 9.67%; in test [5], 0.37%; in test [6], -8.79%.
